40 compounds from PubChem BioAssay (NCI) can be followed below.

This is part of a sample that, as a whole, favours compounds with a hit. Of some 83,000 tested, about 20% had one in any assay.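 Negative percent growth values reflect cell death: -40 means 40% of the cells present at the start died, and -100 means all died.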 Calls of active or inactive are those of the source. Rule for the calls: active = growth percent below 10; inactive = the rest.

The test system of the test is MDA-MB-468 breast. Nature of the test: NCI-60 one-dose screen, 48 h (100 = growth as untreated, 0 = no growth, -100 = all killed). Conditions: 10 µM unless noted.
Regarding `Nc1nc2nnc(-c3ccccc3)c(-c3ccccc3)n2n1`, the growth was 99.9% (inactive).

`CCOC(=O)C1CC(=O)c2cc(OC)c(OC)cc2C1` (stereo not given): the growth is 84.9% (inactive).

As to `CCn1cc(C(=O)NNC(=S)Nc2ccc(C)cc2)c(=O)c2ccc(C)nc21`, the growth was 88% (inactive).

With `C=C1C(=O)O[C@H]2[C@H]1CC/C(Cn1cc(CNCCc3c[nH]c4ccc(Cl)cc34)nn1)=C\CC[C@@]1(C)O[C@@H]21`, the growth was 19.6% (inactive).

As for `COC(=O)c1ccc2oc(NC(=O)c3ccc(N4CCOCC4)c([N+](=O)[O-])c3)nc2c1`, the growth was 113% (inactive).

As to `O=C(Oc1ccccc1Cl)c1ccc(Cl)cc1Cl`, the growth was 103% (inactive).

As to `O=C(O)c1c[nH]c2ccccc2c1=O`, the growth is 114% (inactive).

For the compound `N#Cc1ccc(-c2ccc(-c3cccs3)o2)cc1F`, the growth was 6.91% (active).

`O=C(Nc1ccc(-n2ccc3c(NC(=O)c4ccccc4)ncnc32)cc1)Nc1cccc(Cl)c1Cl`: the growth is -35.7% (active).

`CC(=O)c1c[nH]c2ccccc12`: the growth is 104% (inactive).

Take `C=C1C(=O)C2CCC1C2` (stereo not given): the growth was 110% (inactive).

For `Nc1ccc2c(c1)C(=O)C(=O)c1c-2nc2ccccn12`, the growth is -38.2% (active).

`O=C1C(Br)=C(c2ccccc2)C(=O)C(Br)=C1c1ccccc1`: the growth is 92% (inactive).

For `COc1cc2nc(-c3ccc(-c4nn[nH]n4)cc3)[nH]c(=O)c2cc1OC`, the growth was 104% (inactive).

As to `CCN(CC)CC(O)Cc1ccc(OC)cc1` (stereo not given), the growth was 97.9% (inactive).

Consider `COc1ccc(C2CC(c3cccc(Nc4ccnc5cc(Cl)ccc45)c3)=NN2C=O)cc1` (stereo not given), for which the growth is 7.85% (active).

Turning to `Cn1cnc(-c2cc3nccc(Oc4ccc(NC(=S)NC(=O)Cc5ccccc5)cc4F)c3s2)c1`, the growth is 103% (inactive).

Turning to `CN1C(=O)/C(=C\c2c(Cl)cccc2Cl)c2ccccc21`, the growth was 37.7% (inactive).

In the case of `CCN1CC(CCN2CCOCC2)C(C(c2ccccc2)c2ccccc2)C1=O` (stereo not given), the growth is 102% (inactive).

For the compound `NC(=O)N/N=C/c1ccc(Br)o1`, the growth is 109% (inactive).

`Cc1cc2c3c(cccc3c1)C(=O)c1ccccc1-2`: the growth is 63.7% (inactive).

In the case of `Cc1cc(=O)n(Nc2ccccc2)c(O)c1C#N`, the growth was 108% (inactive).

For `O=C1[C@H]2Cc3c([nH]c4ccccc34)[C@H](c3ccc(Cl)cc3)N2C(=O)CN1C1CCN(Cc2c(Cl)cccc2Cl)CC1`, the growth is 57.5% (inactive).

With `CN1CCN(c2nc(-c3csc(-c4ccccc4)n3)cc3ccccc23)CC1`, the growth is -71.9% (active).

As to `O=C(Nc1ccncc1)C(=O)c1cn(S(=O)(=O)c2cc(Cl)cc(Cl)c2)c2ccccc12`, the growth was 41.6% (inactive).

As for `CN1CCN(CCCOc2cccc3nc(Nc4ccc(Cl)c(F)c4)ccc23)CC1`, the growth is 33.2% (inactive).

With `c1ccc(CCc2ccccc2-c2cc(-c3ccccc3)on2)cc1`, the growth is 93.8% (inactive).

With `C=CCOC(=O)C1=C(C)N(CC)C(=O)N(CC)C1c1c(Cl)n(C)c2ccccc12` (stereo not given), the growth was 98.2% (inactive).

Turning to `NS(=O)(=O)c1ccc(Nc2nc(Nc3ccccc3)nc(-n3nc(-c4ccccc4)cc3-c3ccccc3)n2)cc1`, the growth is 11.7% (inactive).

As for `CS(=O)(=O)c1nccc(-c2c(-c3ccc(F)c(OCc4ccc(F)cc4)c3)nc3sccn23)n1`, the growth is -37.2% (active).

Consider `COC(=O)/C=C1\S/C(=N\Nc2ccc([N+](=O)[O-])cc2[N+](=O)[O-])N(C2CCCCC2)C1=O`, for which the growth is 45.1% (inactive).

Turning to `CN(C)c1ccc(/C=C/c2ccnc3ccccc23)cc1`, the growth was -9.88% (active).

Regarding `CCCCCCOC(=O)c1cc(-c2ccc(F)cc2)nc2ccccc12`, the growth is 105% (inactive).

Consider `S=C(Nc1ccccc1)c1ccccn1`, for which the growth is 101% (inactive).

In the case of `Nc1ccc2c(c1)Cc1cc(N)c(Cl)cc1-2`, the growth was 80.4% (inactive).

`N#C/C(=C\c1ccc(-c2ccc(Cl)cc2Cl)o1)c1ccc(F)cc1`: the growth is 96.3% (inactive).

Take `CCCCCCC(CCCC)COC(=O)c1ccc(Cl)cc1` (stereo not given): the growth was 96.2% (inactive).

Regarding `COc1ccc(C2Nc3nc(SC)nc(N)c3N=C3c4ccccc4CCC32)cc1` (stereo not given), the growth was 102% (inactive).

Take `O=c1[nH]nnc2c1ncn2C1OC(CO)C(O)C1O` (stereo not given): the growth was 40.1% (inactive).

As to `COc1ccccc1NC(=O)C1=C(C)NC(C)=C(C(=O)Nc2ccccc2OC)C1c1cccc([N+](=O)[O-])c1`, the growth was 74.3% (inactive).
